Screening data (PubChem BioAssay)
Many of the other results were omitted from the sample, so hits are more common in it than they were.
ST2 IL33 inh = IL1RL1 inhibition; Q01638; AlphaLISA ST2-Fc/biotin-IL-33 interaction, 1 h; inhibition, % for hits at 17 µM; 2.3% of 78,000 active; AID 1259354; in the data active = inhibition above about 30%
Target sequence (Q01638 whole entry, looked up): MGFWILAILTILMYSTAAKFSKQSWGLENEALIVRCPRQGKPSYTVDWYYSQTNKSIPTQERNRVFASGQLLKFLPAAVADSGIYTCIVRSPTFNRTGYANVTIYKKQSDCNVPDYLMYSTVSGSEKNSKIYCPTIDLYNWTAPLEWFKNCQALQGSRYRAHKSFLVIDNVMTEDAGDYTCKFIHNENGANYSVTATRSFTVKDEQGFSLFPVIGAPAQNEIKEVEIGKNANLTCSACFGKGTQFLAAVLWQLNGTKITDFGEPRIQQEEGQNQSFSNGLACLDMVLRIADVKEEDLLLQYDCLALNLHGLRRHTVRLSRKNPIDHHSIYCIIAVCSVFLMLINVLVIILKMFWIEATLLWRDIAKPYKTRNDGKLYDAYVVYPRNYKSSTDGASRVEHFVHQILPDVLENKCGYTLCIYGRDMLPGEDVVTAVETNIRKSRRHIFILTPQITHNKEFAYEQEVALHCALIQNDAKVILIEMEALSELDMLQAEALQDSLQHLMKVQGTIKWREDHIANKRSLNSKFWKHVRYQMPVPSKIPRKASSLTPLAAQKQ
Of the large screens only hits and unclear results are named; the others gave an inactive call; ! = a repeat was not active.

COc1cc(C(C[N+](=O)[O-])c2c(C)[nH]c3ccccc23)ccc1O (configuration not stated)	none
CC1(C)Cc2c(c(-c3ccccc3)nc3sc4c(NCCN5CCOCC5)ncnc4c23)CO1	none
CN(Cc1ccccc1)Cc1cc(C[C@H]2CNCC[C@H]2CC(=O)N2CCN(Cc3ccccc3)CC2)no1	none
CCCN(CCO)Cc1ccc(N(C)C)cc1	none
CCOc1ccc(S(=O)(=O)NCC(=O)O)cc1	none
c1ccc(-c2nnc([C@H]3CCN(Cc4ccco4)C3)o2)cc1	none
Cc1ccc(N2C(=O)C3CCCCC3C2=O)cc1C (configuration not stated)	none
CCOC(=O)Oc1c(Cl)cc2oc(=O)sc2c1Br	ST2 IL33 inh 32%
N[C@H](CCC(=O)NCS(=O)(=O)O)C(=O)O	ST2 IL33 inh 85%
Oc1oc(-c2ccc(Br)cc2)nc1C=Nc1ccc(Cl)cc1Cl	none
Cc1cccc(NC(=O)c2cc3ccccc3o2)c1C	none
c1ccc(OCCCn2ccnc2)cc1	none
CC1CCc2cc(F)ccc2N1S(C)(=O)=O (configuration not stated)	none
Nc1ccc(-c2c3ccccc3nc3cc(N)ccc23)cc1	ST2 IL33 inh 61.0%
CC(C)(C)CC(=O)N[C@@H]1C=C(C(=O)NCCC(N)=O)C[C@@H](O)[C@@H]1O	ST2 IL33 inh 83.0%
CCOC(=O)c1c(C)n(C)c2c1cc(OC(=O)C(C)(C)C)c1ccccc12	none
CC(=O)Nc1ccc(NC(=O)c2cccc(Br)c2)cc1	none
Cc1ccc2nc(NC(=O)CNS(=O)(=O)c3cccs3)sc2c1	none
COc1c(Cl)cc(Cl)cc1C(=O)Nc1ccccc1N1CCOCC1	none
COc1c(O)cc2occ(-c3ccc(O)cc3)c(=O)c2c1O	none
O=C(c1ccc(C2CCCO2)s1)N1C[C@@H]2[C@H](C1)[C@H]1CC[C@@H]2O1 (some centres not stated)	none
CC1=NN(c2ccc(F)cc2)C(=O)/C1=C/c1ccc(N(C)C)c([N+](=O)[O-])c1	none
NC(=O)c1ccccc1NC(=O)c1cccc(C(=O)Nc2ccccc2C(N)=O)c1	ST2 IL33 inh 30%
COc1ccc(-n2ncc3c(Nc4cc(Cl)ccc4OC)ncnc32)cc1	none
CCc1ccc(N2N=C(C)/C(=C/c3ccc(N(C)C)cc3)C2=O)cc1	ST2 IL33 inh 42%
Cc1ccc(S(=O)(=O)N2CCCCC2C(=O)N2CCCCCC2)cc1 (configuration not stated)	none
CCC(C)NC(=O)C1CC(=O)N(c2ccc(F)cc2)C1 (configuration not stated)	ST2 IL33 inh 33%
Cc1cccc(C(=O)Nc2cccc(F)c2)c1	none
CCOC(=O)N1CCC(N(C)Cc2ccc3ncccc3c2)CC1	none
CC(C)NC(=O)Cn1c(=O)n(CC2CCC(C(=O)N3CCCCC3)CC2)c(=O)c2sccc21 (configuration not stated)	none
CCCCn1cnc2cc(NCc3ccc(Br)cc3)ccc21	none
Cc1cc(-n2ccnc2C)n2c(nc3ccccc32)c1C#N	none
CN(C)c1ccc(/C=C2\N=C(c3ccc([N+](=O)[O-])cc3)OC2=O)cc1	none
CC(=O)Nc1sc2c(c1C(=O)Nc1ccccc1C)CCCC2	none
c1cnc(-c2cc(NC3CCNCC3)nc3[nH]ccc23)nc1	ST2 IL33 inh 41%
c1ccc(CNCC2OCCc3ccccc32)cc1 (configuration not stated)	none
CCOc1cc2c(cc1OCC)C1C(C(=O)N3CC(C)CC(C)C3)c3ccccc3C(=O)N1CC2 (configuration not stated)	none
Cc1cc(/C=C2/C(=O)NC(=O)N(c3ccccc3)C2=O)c(C)n1-c1ccc([N+](=O)[O-])cc1	none
Cc1ccc(C=Nc2ccc(Br)cc2)cc1	none
Cc1ccc(NS(=O)(=O)c2ccc3c4c(cccc24)C(=O)N3)cc1C	none
O=c1c(Oc2ccc(F)cc2)coc2c(O)c(O)ccc12	ST2 IL33 inh 41%
Cc1cccnc1N1CCN(Cc2cc(C(C)C)no2)CC1	none
O=C(Nc1nc(-c2ccccn2)cs1)c1ccc(C(=O)c2ccccc2)cc1	none
O=C(CN1CCCC1)N1CCCc2c1c(=O)oc1ccc(O)cc21	none
COc1ccc2nc(N=C(N)NC(=O)Cc3ccc(Cl)cc3)nc(C)c2c1	ST2 IL33 inh 35%
COc1cc(NC2OC(=O)c3ccccc32)c(OC)cc1Cl (configuration not stated)	none
COc1cccc(NC(=O)CN2C(=O)CCc3cc(S(=O)(=O)N4CCCC4)ccc32)c1	none
O=C1NC[C@@H](CCC(=O)N2CCOCC2)N2C[C@@H](NC(=S)NCc3ccco3)C[C@@H]12	none
Nc1ccc(-c2ccc3ccccc3n2)cc1	none
COCc1cc(C)nc(SCC(=O)c2ccc(Cl)cc2)c1C#N	ST2 IL33 inh 30%!
CCOc1ccc(/C=c2\sc3n(c2=O)CN(c2ccc4c(c2)OCO4)CN=3)cc1	ST2 IL33 inh 31.0%
CCCOC(=O)C1C2C=CC3(CN(C(C)c4ccc(OC)cc4)C(=O)C13)O2 (configuration not stated)	none
COC(=O)CC1C(=O)NCCN1C(=O)c1cc2cc(C)ccc2nc1C (configuration not stated)	none
O=C1CCCC2=C1C(c1cccnc1)n1nc(SCc3ccccc3)nc1N2 (configuration not stated)	none
CCN(Cc1ccncc1)C1CCCN(S(=O)(=O)c2ccc(S(C)(=O)=O)cc2)C1 (configuration not stated)	none
CCOc1ccc(NC(=O)COc2ccc(OC)cc2)cc1	none
COc1ccc(-c2oc3ncn(CCCO)c(=N)c3c2-c2ccc(OC)cc2)cc1	none
CC(=O)Nc1cccc(-c2cncc(C(=O)N3CCCCC3)n2)c1	none
O=C(Nc1ccc(N2CCOCC2)cc1)c1ccccc1	none
Cc1cc(C)nc(NS(=O)(=O)c2ccc(Cl)cc2)n1	none
N#C/C(=C\c1ccccc1[N+](=O)[O-])c1nc(-c2ccc(Cl)cc2)cs1	ST2 IL33 inh 31%
CC(NC(=O)c1cc(C2CC2)on1)c1ccccc1 (configuration not stated)	none
O=C(CC[C@@H]1CNC(=O)[C@@H]2C[C@H](NC(=S)NCCN3CCOCC3)CN12)NCc1ccccc1	ST2 IL33 inh 31.0%
COCCNC(=O)c1cc2cc3cc(OC)ccc3nc2s1	none
CCOc1ccccc1/C=C1\N=C(c2ccc(OC)c([N+](=O)[O-])c2)OC1=O	none
O=C(Nc1cc(Cl)ccc1O)c1noc2c1CCC2	none
Cc1ccccc1NC(=O)c1cccc(Br)c1	none
CN(CCNc1ncnc2nc[nH]c12)Cc1ccccc1	none
CC(=O)Nc1ccc(S(=O)(=O)N(CCCN2CCOCC2)Cc2cccs2)cc1	none
O=C(CSc1nnc2c3ccccc3n(CCc3ccccc3)c2n1)N1CCOCC1	ST2 IL33 inh 33%
